# Source: the supplement of paper PMC10849652
# Targets with a hit are over-represented here; the source holds about 8,800 in all. About 0.5% of all pairs of compound and target were hits. Unmarked numbers belong to inactive results.
# Legend:
# Assay in all cases: log2 fold change, soluble protein after heating vs DMSO (PISA); higher = thermal stabilisation; K562 lysate, 10 uM; active = over 0.2 and 3.5 SD of the protein, either way, in both replicates (recomputed)
# [1] = compound: NCC(=O)Nc1ccc(-n2nc(C(F)(F)F)cc2-c2ccc3c(ccc4ccccc43)c2)cc1
# How it was run: (§1)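 Soluble protein was defined as the supernatant remaining after 21,000xg for 90 min, following pooling of heated aliquots and adjustment to 0.5% NP-40 at 4°C. Before that, crude K562 extract at 1 mg/mL protein in PBS pH 7.4 with 1 mM MgCl2 was treated with 10 μM compound for 30 min and heated for 3 min across 48°C-58°C. Quantification used TMTpro 16plex LC-MS/MS with channel sums equalised, and values are log-two fold changes in thermal stability relative to solvent controls from duplicates.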
# vorinostat = compound: O=C(CCCCCCC(=O)Nc1ccccc1)NO [vorinostat]
# How it was run: as §1
# silmitasertib = compound: O=C(O)c1ccc2c(c1)nc(Nc1cccc(Cl)c1)c1ccncc12 [silmitasertib]
# How it was run: as §1
# [2] = compound: O=C1NC(=O)C(c2cnc3ccccn23)=C1c1cn2c3c(cc(F)cc13)CN(C(=O)N1CCCCC1)CC2
# How it was run: as §1
# entospletinib = compound: c1cn2cc(-c3ccc4cn[nH]c4c3)nc(Nc3ccc(N4CCOCC4)cc3)c2n1 [entospletinib]
# How it was run: as §1
# Chain of UniProt Q5SZK8 (Q5SZK8 whole entry, looked up): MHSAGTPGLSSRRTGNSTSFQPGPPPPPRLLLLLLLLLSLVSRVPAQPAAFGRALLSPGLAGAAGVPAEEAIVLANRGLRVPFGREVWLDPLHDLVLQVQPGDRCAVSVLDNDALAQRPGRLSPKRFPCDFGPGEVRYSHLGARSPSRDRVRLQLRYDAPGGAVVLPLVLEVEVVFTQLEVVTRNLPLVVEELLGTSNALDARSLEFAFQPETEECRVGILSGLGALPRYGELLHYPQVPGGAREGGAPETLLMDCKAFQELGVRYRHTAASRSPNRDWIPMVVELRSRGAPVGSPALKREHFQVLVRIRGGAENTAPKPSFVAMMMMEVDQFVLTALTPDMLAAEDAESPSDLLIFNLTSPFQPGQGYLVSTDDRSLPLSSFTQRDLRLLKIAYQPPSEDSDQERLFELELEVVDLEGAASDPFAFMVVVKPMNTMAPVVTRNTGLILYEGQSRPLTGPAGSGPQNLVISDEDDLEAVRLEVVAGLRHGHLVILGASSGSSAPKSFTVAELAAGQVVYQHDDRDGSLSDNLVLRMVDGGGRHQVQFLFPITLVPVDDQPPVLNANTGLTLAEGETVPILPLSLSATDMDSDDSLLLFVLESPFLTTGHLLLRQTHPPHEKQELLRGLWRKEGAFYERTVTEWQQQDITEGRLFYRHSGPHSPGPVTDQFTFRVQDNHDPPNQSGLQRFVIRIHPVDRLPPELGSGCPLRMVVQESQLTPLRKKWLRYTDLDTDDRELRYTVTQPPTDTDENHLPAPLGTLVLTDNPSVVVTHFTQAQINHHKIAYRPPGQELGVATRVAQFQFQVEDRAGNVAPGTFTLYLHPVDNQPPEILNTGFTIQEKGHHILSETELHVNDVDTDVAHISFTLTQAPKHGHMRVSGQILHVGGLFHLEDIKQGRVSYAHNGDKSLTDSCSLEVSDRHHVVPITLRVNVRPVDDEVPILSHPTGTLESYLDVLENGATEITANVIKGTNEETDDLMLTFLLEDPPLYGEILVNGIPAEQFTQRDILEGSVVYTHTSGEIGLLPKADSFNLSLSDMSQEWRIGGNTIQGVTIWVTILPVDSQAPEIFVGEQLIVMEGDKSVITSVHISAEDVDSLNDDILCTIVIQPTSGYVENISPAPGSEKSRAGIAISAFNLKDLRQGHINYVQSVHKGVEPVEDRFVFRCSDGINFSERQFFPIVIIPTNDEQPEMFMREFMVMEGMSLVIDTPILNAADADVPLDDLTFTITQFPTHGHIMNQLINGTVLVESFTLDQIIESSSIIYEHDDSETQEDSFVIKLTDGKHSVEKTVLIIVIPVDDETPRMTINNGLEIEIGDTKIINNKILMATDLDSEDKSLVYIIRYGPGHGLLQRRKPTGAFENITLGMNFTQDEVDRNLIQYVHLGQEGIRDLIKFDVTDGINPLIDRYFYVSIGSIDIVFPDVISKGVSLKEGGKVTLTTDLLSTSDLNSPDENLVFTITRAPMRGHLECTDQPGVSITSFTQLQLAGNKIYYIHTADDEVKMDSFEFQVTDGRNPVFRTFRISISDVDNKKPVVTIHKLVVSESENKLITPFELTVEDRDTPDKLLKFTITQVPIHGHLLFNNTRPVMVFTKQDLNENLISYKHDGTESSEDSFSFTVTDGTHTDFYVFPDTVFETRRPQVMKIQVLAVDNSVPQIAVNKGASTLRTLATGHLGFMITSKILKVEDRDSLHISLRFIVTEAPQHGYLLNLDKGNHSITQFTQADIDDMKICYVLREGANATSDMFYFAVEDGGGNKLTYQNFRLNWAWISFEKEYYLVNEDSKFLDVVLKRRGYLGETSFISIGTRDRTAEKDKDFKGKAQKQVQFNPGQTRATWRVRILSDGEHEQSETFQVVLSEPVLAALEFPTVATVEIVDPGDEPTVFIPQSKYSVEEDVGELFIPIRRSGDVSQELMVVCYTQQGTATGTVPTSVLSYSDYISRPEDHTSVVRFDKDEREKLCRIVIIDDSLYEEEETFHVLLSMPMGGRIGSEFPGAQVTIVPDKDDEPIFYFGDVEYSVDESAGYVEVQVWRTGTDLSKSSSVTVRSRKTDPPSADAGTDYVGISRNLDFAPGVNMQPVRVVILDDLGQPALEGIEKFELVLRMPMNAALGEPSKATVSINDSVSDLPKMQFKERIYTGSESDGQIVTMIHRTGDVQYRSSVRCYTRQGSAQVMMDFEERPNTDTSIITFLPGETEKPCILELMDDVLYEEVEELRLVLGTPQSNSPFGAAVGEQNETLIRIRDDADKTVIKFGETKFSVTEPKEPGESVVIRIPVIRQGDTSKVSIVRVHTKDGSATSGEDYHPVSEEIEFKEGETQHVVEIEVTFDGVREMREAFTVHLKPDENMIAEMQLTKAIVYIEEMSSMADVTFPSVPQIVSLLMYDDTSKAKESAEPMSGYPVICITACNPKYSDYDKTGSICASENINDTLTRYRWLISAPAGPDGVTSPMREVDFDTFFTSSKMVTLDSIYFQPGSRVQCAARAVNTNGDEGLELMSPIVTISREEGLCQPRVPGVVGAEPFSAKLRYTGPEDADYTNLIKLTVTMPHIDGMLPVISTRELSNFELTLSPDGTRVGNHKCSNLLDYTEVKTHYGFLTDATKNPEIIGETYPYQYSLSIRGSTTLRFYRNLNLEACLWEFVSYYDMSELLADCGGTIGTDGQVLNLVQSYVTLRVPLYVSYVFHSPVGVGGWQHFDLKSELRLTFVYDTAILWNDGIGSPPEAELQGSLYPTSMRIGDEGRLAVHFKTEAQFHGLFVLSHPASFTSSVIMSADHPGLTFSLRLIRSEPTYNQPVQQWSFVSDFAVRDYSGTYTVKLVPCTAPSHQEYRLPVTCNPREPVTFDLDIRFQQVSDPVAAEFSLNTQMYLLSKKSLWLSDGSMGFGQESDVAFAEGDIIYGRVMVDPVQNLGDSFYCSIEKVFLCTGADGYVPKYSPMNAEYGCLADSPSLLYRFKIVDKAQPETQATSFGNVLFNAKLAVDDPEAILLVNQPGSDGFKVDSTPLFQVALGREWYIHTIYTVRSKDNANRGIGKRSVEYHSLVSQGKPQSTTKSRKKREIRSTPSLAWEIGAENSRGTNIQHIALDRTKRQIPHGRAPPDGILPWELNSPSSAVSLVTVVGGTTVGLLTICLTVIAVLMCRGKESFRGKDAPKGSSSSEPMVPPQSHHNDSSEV
# Chain of UniProt Q9H410 (Q9H410 whole entry, looked up): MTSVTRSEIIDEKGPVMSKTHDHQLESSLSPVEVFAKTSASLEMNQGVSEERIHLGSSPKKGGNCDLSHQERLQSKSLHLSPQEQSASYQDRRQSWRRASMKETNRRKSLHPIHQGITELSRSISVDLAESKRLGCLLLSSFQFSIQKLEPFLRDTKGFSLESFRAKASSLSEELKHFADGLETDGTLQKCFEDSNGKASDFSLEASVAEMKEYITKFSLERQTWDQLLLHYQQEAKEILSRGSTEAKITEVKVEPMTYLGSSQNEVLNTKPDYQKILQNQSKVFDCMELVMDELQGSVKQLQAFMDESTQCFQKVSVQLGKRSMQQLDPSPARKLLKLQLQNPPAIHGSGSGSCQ
# Chain of UniProt Q13144 (Q13144 whole entry, looked up): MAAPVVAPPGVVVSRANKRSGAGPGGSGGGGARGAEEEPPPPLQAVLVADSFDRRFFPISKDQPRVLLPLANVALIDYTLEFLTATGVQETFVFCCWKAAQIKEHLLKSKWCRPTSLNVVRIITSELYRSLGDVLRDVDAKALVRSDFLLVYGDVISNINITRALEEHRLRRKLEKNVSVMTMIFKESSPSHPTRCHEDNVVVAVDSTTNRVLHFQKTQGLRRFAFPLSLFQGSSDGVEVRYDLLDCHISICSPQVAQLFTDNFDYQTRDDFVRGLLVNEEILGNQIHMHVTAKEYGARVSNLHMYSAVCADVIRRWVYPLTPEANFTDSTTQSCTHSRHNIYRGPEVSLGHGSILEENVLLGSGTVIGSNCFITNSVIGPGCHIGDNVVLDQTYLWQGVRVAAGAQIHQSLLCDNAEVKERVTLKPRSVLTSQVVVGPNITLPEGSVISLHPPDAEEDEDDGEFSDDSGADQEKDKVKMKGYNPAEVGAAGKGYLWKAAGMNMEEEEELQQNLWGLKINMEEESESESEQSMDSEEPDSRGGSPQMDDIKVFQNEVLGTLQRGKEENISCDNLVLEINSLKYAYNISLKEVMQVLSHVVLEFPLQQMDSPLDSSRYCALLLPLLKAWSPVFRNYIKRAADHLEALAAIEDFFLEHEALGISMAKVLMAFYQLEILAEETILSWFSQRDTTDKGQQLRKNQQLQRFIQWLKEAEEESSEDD
Target,log2 fold change [1],log2 fold change (vorinostat),log2 fold change (silmitasertib),log2 fold change [2],log2 fold change (entospletinib)
FREM2 (UniProt Q5SZK8),0.094,0.048,0.085,-0.11,-0.003
EIF2B5 (UniProt Q13144),0.013,-0.227 (active),-0.009,-0.029,0.013
DSN1 (UniProt Q9H410),-0.028,-0.358 (active),-0.007,0.008,-0.017
